In PubChem BioAssay:
Calls of active or inactive are those of the source.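 The calls were made as follows: active = inhibition at or above 50% at 10 µM; inactive = inhibition below 50%.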

Experiment: inhibitors of Sendai virus-induced IRF3 signaling, primary screen, TLR/RLR signaling modifier project, cell-based, Sendai virus stimulus, luciferase, 10K MLSCN set (AID 602276);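 also: firefly luciferase from ISG56 promoter only with Renilla not read in this screen; 0% = Sendai virus plus DMSO and 100% = medium plus DMSO without virus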
Settings: HEK293 RL24 IRF3 luciferase reporter, at 10 µM, active compounds read high

inhibition, inactive:
CC(=O)Nc1cc2c(nc1C)nc(C)n2Cc1ccc(Br)cc1 15%
COc1ccc(C(C)N2CC34C=CC(O3)C(C(=O)OCC(C)C)C4C2=O)cc1 (stereo not given) 13.5%
COc1ccc2nc3oc(C(=O)NC4CCN(Cc5ccccc5)CC4)cc3cc2c1 -32.2%
CN(C)c1ccc(-c2nn3c(-c4ccc(Cl)cc4Cl)nnc3s2)cc1 -25.6%
COc1ccc(S(=O)(=O)NC(C)C(=O)Nc2cccc(C(C)=O)c2)cc1 (stereo not given) 14.3%
O=C(Nc1cccc2ccccc12)N1CCN(c2ccccc2)CC1 8.28%
O=c1ccc2cc3c([nH]c4ccc(Br)cc43)oc-2c1O 11.2%
CCCCSc1cc(C)nc2ncnn12 -10.9%
CCN1C(=O)CC(N2CCC(Nc3ccc(F)cc3)CC2)C1=O (stereo not given) -4.21%
CCOc1ccccc1NC(=O)CCSc1nc2n[nH]c(C)c2c(=N)n1-c1ccccc1Cl 3.64%
c1ccc(-n2c(Sc3cnccn3)nnc2-c2cccs2)cc1 -2.69%
C=C(C)Cn1c(N2CC(C)CC(C)C2)nc2c1c(=O)[nH]c(=O)n2C (stereo not given) 12.7%
CCC1(C(=O)OC)NC(c2cccc(F)c2)C2C(=O)N(C)C(=O)C21 (stereo not given) 14.4%
Cc1ccccc1-n1c(SCc2c(C)noc2C)nnc1-c1ccncc1 6.71%
COC(=O)C1=C(C)n2nnnc2NC1c1ccc(Cl)cc1 (stereo not given) 2.58%
CCc1ccc(C2CC(c3ccccc3)n3ncnc3N2)cc1 (stereo not given) 13.8%
CCN(C(=O)c1cn(C)c(=O)c2cc(OC)c(OC)cc12)c1ccccc1C 0.738%
COc1ccccc1-n1c(C)nnc1SCC(=O)Nc1cccc(C(C)=O)c1 17.5%
O=C(Nc1ccc(N2CCOCC2)c(Cl)c1)c1ccc(Br)o1 -54.1%
Cc1cccc(-n2c(=O)cc(N3CCN(c4ccc(F)cc4)CC3)[nH]c2=O)c1 -5.09%
N#CCCN1CCN(S(=O)(=O)c2ccc(S(=O)(=O)NC3CCCC3)cc2)CC1 -1.55%
O=C(c1ccccc1Br)N1CCN(c2ccccc2)CC1 9.32%
O=C(Cc1cccs1)NCc1ccc(F)cc1 -18.8%
CCn1c(SCC(=O)NC)nnc1C(C)C 12.7%
O=C(C1CCC(N2C(=O)C3CC=CCC3C2=O)CC1)N1CCCCC1 (stereo not given) 5.96%
O=C1CC(c2ccccc2)Cc2nc(N3CCc4ccccc43)ncc21 (stereo not given) 9.74%
Cc1nc2cc(Cl)ccc2n1CCO 17%
O=C(CCCc1cccs1)Nc1nc2c(s1)CCCC2 -29.3%
O=C(CN1C(=O)CCS(=O)(=O)c2ccccc21)NCc1ccc(F)cc1 15.3%
CCN1C(=O)c2cccc3c(NC(=O)c4ccc(S(=O)(=O)N(C)C)cc4)ccc1c23 23.8%
Cc1oc(-c2cccc(Cl)c2)nc1CN1CCC(C(=O)N2CCN(c3ccccc3F)CC2)CC1 -0.341%
C=CCOc1ccc(/C=N/n2cncn2)cc1OC -10.2%
Cc1ccc(-c2csc3ncn(-n4c(C)ccc4C)c(=O)c23)o1 -15.1%
c1ccc2c(c1)CNC1(CCCCC1)C2 13.3%
COc1cc(C2CC(=O)NC3=C2C(=O)CC(C)(C)C3)ccc1O (stereo not given) 1.82%
c1cncc(-c2nnc3n2N=C(c2cccs2)CS3)c1 5.28%
COC(=O)CCn1nnc(-c2cccs2)n1 -2.1%
O=C(CCn1c(=O)sc2ccccc21)Nc1nccs1 -21.2%
COc1ccc(N(CC(=O)O)S(=O)(=O)c2ccc(OC)c(OC)c2)cc1 15.4%
CCC(C)NC(=O)C1c2cc(OC)c(OC)cc2C(=O)N(C)C1c1ccc(OC)cc1 (stereo not given) -0.973%
